# According to PubChem BioAssay AID2315 (National Center for Advancing Translational Sciences (NCATS), 2010):
# About 27,000 (9.3%) of roughly 290,000 compounds were called active. The sample as a whole holds a higher share of actives than the screen did. Values without a mark were called inactive. Rule as the data show it: active = inhibition mostly above about 28% (no sharp cut-off); inactive = mostly below about 43%.
# Experiment: A qHTS for Small Molecule Inhibitors of Shiga Toxin; as to inhibition: 0% is about no effect
# Settings: Vero cells, Shiga toxin protein synthesis inhibition reporter; at 38.7 µM, active compounds read high
row,SMILES,inhibition
1,Cc1noc(C)c1CCC(=O)N1CCCC(CO)(Cc2ccccc2)C1 (stereo not drawn),98.7% (active)
2,Cc1sc2nc(SCCO)n(-c3ccccc3)c(=O)c2c1C,-3.85%
3,COc1ccccc1NC(=O)c1ccc2nc(N3C(=O)CCC3=O)sc2c1,36%
4,CCC(=O)Nc1ccc2nn(-c3ccc(F)cc3)nc2c1,74.1% (active)
5,Cc1cc(C(=O)N/N=C/c2ccc(O)c([N+](=O)[O-])c2)c(C)n1-c1ccc(F)cc1,0% (active)
6,O=C(Oc1cccc(NC2=NS(=O)(=O)c3ccccc32)c1)c1ccncc1,2.4%
7,CCCNC(=O)c1c(Cl)cnn1-c1ccc(C)cc1,59.9% (active)
8,COc1cccc(NC(=S)N(Cc2ccc(C)cc2)Cc2ccccn2)c1,-9.99%
9,CC(C)CNC(=S)NNC(=O)c1nn(C)cc1Cl,4.35%
10,Cc1nc(-c2ccc([N+](=O)[O-])cc2)c(-c2ccccc2)o1,-2.19%
11,CC(C)CC(CC(C)C)=NNC(=O)c1ccc(CSc2nncn2C)cc1,16%
12,CCCn1c(C2CCCN2c2nc(-c3ccc(OC)cc3)cs2)nc2ccccc21 (stereo not drawn),4.08%
13,CSCCC(NC(=O)c1ccc(Cl)cc1Cl)C(=O)NNC(=O)c1csc(N2CCOCC2)n1 (stereo not drawn),23.2%
14,O=C(NCCc1ccccc1)c1ccc2c(c1)N(Cc1ccccc1)CCS2,59.8% (active)
15,COC(=O)c1cc(NC(=O)c2ccco2)ccc1N1CCOCC1,-9.27%
16,CC(N=Cc1nc(-c2ccccc2)oc1O)c1ccccc1 (stereo not drawn),54.4% (active)
17,Cc1ccc(O)c(CNc2nc3ccccc3[nH]2)c1,30.6%
18,O=C(Nc1ccccc1)Nc1ccc(C(F)(F)F)cn1,53% (active)
19,Clc1nc(NC2CCCC2)nc(N2CCOCC2)n1,5.65%
20,Cc1cccc(C)c1NC(=O)CN1C(=O)C(C)Oc2ccccc21 (stereo not drawn),-3.24%
21,CCOC(=O)c1cc(OC(=O)c2ccccc2Cl)n(-c2ccccc2)n1,35.8%
22,Cc1ccc(NC(=O)C2CC(c3ccc(F)cc3)=NO2)cc1 (stereo not drawn),-22.6%
23,CS(=O)(=O)N1CCCC(C(=O)Nc2ccccc2C(F)(F)F)C1 (stereo not drawn),-10%
24,O=C(N/C(=C\c1ccc(O)cc1)C(=O)N1CCCCC1)c1ccccc1,11.3%

row,SMILES,inhibition
1,Cc1cccc(NS(=O)(=O)c2ccc(C(=O)NCC(C)(C)N3CCOCC3)cc2)c1C,-13%
2,CSc1ccc(CNC(=O)c2ccc(NC(=O)C3=CSCCO3)cc2)cc1,16.6%
3,Cc1cc2cc(CNC(=O)c3ccc(S(=O)(=O)N4CCOCC4)cc3)ccc2[nH]1,-6.18%
4,COc1cc(/C=N/NC(=O)c2cccnc2)ccc1OC(=O)c1cccc(Br)c1,-22.1%
5,COCCCNC(=O)COc1cc(C)c(Cl)c(C)c1,-11.4%
6,COc1cc(/C=N/N2CCN(c3ccccc3)CC2)ccc1OC(C)=O,23.8%
7,CCn1cc(/C=C(\NC(=O)c2cc(OC)c(OC)c(OC)c2)C(=O)N2CCN(C)CC2)c2ccccc21,-5.81%
8,CCn1cc(S(=O)(=O)c2cccc(C)c2)c(=O)c2cc(F)c(N3CCN(C)CC3)cc21,4.57%
9,CSc1ncccc1C(=O)Nc1ccc(C)cn1,34%
10,COc1ccc2cc(C(=O)O)n(CC(=O)c3ccccc3)c2c1,-10.5%
11,CCOC(=O)c1csc(CCNC(=O)c2oc3c(Cl)cc(C)cc3c2C)n1,43.9%
12,CCOC(=O)COn1c(=O)c(-c2ccc(OCC)cc2)[n+]([O-])c2ccccc21,44.1%
13,O=C(c1ccccc1)c1ccc(OCC(O)CN2CCCC2)cc1 (stereo not drawn),2.19%
14,Cc1cccc(C(=O)OC(C)CN2CCCC2)c1 (stereo not drawn),5.97%
15,COCCN1C(=O)C(=O)/C(=C(/O)c2ccc(S(=O)(=O)N3CCOCC3)cc2)C1c1ccc(O)c(OC)c1 (stereo not drawn),2.24%
16,Cc1ccnc(NC(=O)CCNS(=O)(=O)c2ccc(C)c(C)c2)c1,75.2% (active)
17,CCCCCCOc1ccc(OC(=O)c2cccnc2)cc1,37.9%
18,N#C/C(=C1/CCCN1)c1ccccn1,-5.25%
19,O=C1OCCN1C(=O)[C@H]1[C@H](c2ccc(Cl)cc2)C(c2cccc(Cl)c2)=NN1c1ccc(Br)cc1,inactive
20,CCCCCc1ccc(-c2ccc(C(=O)O)cc2)nc1,71.9% (active)
21,COc1ccccc1OC(C)C(=O)Nc1ccc(S(=O)(=O)Nc2nccs2)cc1 (stereo not drawn),-4.41%
22,O=S(=O)([N-]c1nc2ccccc2nc1-[n+]1ccc(Cc2ccccc2)cc1)c1ccc(Br)s1,47.8% (active)
23,COc1cc(NC(=O)CN(C)S(=O)(=O)c2ccc3nc(C)sc3c2)cc(OC)c1,15.9%
24,CC1Sc2ccc(S(=O)(=O)CCC(=O)NCc3ccccc3Cl)cc2NC1=O (stereo not drawn),11.4%

row,SMILES,inhibition
1,Cc1ccc(C)c(N2CCN(C(=O)CCCCCn3c(=S)[nH]c4ccc(N5CCOCC5)cc4c3=O)CC2)c1,1.81%
2,O=C(N/N=C/c1cccc([N+](=O)[O-])c1)c1ccncc1,22.3%
3,O=C(/C=C/c1ccco1)Nc1ccc(Oc2ccccc2)cc1,80.2% (active)
4,CCOC(=O)c1ccc(NC2Nc3cc(C)nn3S2)cc1 (stereo not drawn),37.2%
5,O=C(NCc1cccs1)c1ccc2c(c1)ncn2C1CCCC1,38% (active)
6,Cc1ccc(S(=O)(=O)N(Cc2cc3ccccc3[nH]c2=O)CC2CCCO2)cc1 (stereo not drawn),-2.48%
7,c1ccc(-n2nc3ccccc3n2)cc1,25.4% (active)
8,O=C(CCS(=O)(=O)c1ccccc1)Nc1nc2c(s1)CCCC2,20.4%
9,Cc1cc(C)cc(NC(=O)CN2C(=O)c3ccccc3C2=O)c1,-7.16%
10,Oc1ccccc1-c1cc(-c2ccc(Cl)cc2)n[nH]1,151% (active)
11,Oc1ccc(-n2nnnc2SCc2c(F)cccc2Cl)cc1,-2.08%
12,CC(C)C[C@H]1CN=C(Nc2ccccc2)N1CC1CCCCC1,0.785%
13,Cc1ccccc1NC(=S)NC(=O)Cc1ccc(Cl)cc1,-4.05%
14,C=CCN1CN(S(=O)(=O)c2ccc(OC)cc2)c2nc3ccccc3nc21,8.86%
15,Cc1ccc(OCc2n[nH]c(=S)n2-c2ccc(C)cc2)cc1,-9.95%
16,COc1ccc(C(=O)COC(=O)CNC(=O)c2cccs2)cc1Br,-12%
17,C=CCc1ccccc1OCC(=O)N/N=C/c1ccccc1OCC,13.2%
18,Cc1ccc(CS(=O)(=O)c2ncc(Cl)c(C(=O)Nc3nnc(C)s3)n2)cc1,116% (active)
19,COc1ccc(C2/C=C\CN(Cc3ccco3)C(C)C(=O)N2Cc2ccc(F)cc2)cc1 (stereo not drawn),-2.61%
20,O=C(CN1CCSCC1)N/N=C/c1ccc(Cl)cc1,29.2%
21,CCc1ccc(NC2Nc3cc(C)nn3S2)cc1 (stereo not drawn),52% (active)
22,Cc1cc(=O)n2nc(N3CCCC(C(=O)NCc4cccc(Cl)c4)C3)sc2n1 (stereo not drawn),10.1%
23,Cc1ccc(N2CC(C(=O)Nc3ccc(S(=O)(=O)N4CCCC4)cc3)CC2=O)cc1C (stereo not drawn),-5.32%
24,O=S(=O)(Nc1cccc2cccnc12)c1cccc2cccnc12,-6.53%

row,SMILES,inhibition
1,CC1CCN(C(=O)C2CCN(S(=O)(=O)N3CCC4(CC3)OCCO4)CC2)CC1,-15.9%
2,O=C(CCc1ccccc1)NNC(=O)c1ccc(Br)cc1,34.5%
3,Cc1c(C)c(C)c(S(=O)(=O)N2CCC3(CC2)OCCO3)c(C)c1C,-4.05%
4,O=C(CSc1nc2ccccc2[nH]1)c1cccs1,119% (active)
5,CC(C)CNC(=O)C(=O)NCc1ccccc1,15.5%
6,COc1ccc(N2CCN(C(=O)Cn3cnc4sc(C)c(S(=O)(=O)N5CCOCC5)c4c3=O)CC2)cc1,-21.2%
7,CN(C(=O)COc1ccccc1)c1nnc(-c2ccncc2)s1,3.11%
8,O=C(Nc1nnc(-c2ccccc2F)s1)c1ccccc1F,58% (active)
9,CN(C)C(=O)c1ccc(NC(=O)c2ccccc2-c2ccccc2)cc1,-11.5%
10,Cc1cc(C)c[n+](-c2nc3ccccc3nc2[N-]S(=O)(=O)c2cccs2)c1,1.54%
11,COc1cccc(-n2c(=S)sc3c(=O)n(-c4ccccc4OC)c(SCC4OCCO4)nc32)c1,-11.3%
12,CCC(=O)c1c[nH]c(C(=O)NCC2CCCO2)c1 (stereo not drawn),-5.73%
13,CCCOC(=O)c1cc2ccccc2oc1=O,18.4%
14,COc1cccc(CNC(=O)COc2cc(O)c3c(c2)OC(C)(C)CC3=O)c1,7.09%
15,O=C(CCc1ccccc1)Nc1ccnn1C1CCN(Cc2ccc(OCCO)cc2)CC1,27.8%
16,CCc1ccc(N2CC(O)=C(c3nc4ccccc4c(=O)[nH]3)C2=N)cc1,23.1%
17,CC1CC(C)CN(CCCNC(=O)c2csc3c2CCCCC3)C1 (stereo not drawn),-1.88%
18,CCCC(C)NC(=O)C1CCN(C(=O)C2CC(=O)N(c3ccc(C)cc3)C2)CC1 (stereo not drawn),9.21%
19,CCS(=O)(=O)c1ccc2oc(SCC(=O)N3c4ccccc4CC3C)nc2c1 (stereo not drawn),-14.6%
20,Cc1ccc(NS(=O)(=O)c2c(C)[nH]c(C)c2C(=O)N2CCCCC2)c(C)c1,-1.7%
21,Cc1cnc(CN(C)C(=O)CC2C(=O)NCCN2Cc2cccc(F)c2F)[nH]1 (stereo not drawn),-27.4%
